The text below walks through data of PubChem BioAssay (NCATS).

Test [1] deals with PC49. Briefly: qHTS profiling for inhibitors of Plasmodium falciparum proliferation (AID 504749). The conditions noted are these: P. falciparum in erythrocytes, SYBR Green DNA, 72 h; series mostly up to 28.7 µM. In short, it runs like this: (§1)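 SYBR Green fluorescence of parasite DNA, read after lysis and overnight dark incubation, measured growth over 72 h in erythrocyte culture at 0.3% parasitemia and 2.5% hematocrit. Data normalised to DMSO and 0.29 uM artemisinin, with plate-drift correction.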
In general terms: Quantitative high-throughput screening tests each substance at several concentrations.

In test [2] the test system is SC27B. The description is as above. The settings on record: P. falciparum in erythrocytes, SYBR Green DNA, 72 h; series mostly up to 28.7 µM. In short, it runs like this:
as §1

Test [3] relates to TAB109. Described as above. The settings on record: P. falciparum in erythrocytes, SYBR Green DNA, 72 h; series mostly up to 28.7 µM. In short, it runs like this: as §1
Test [4] concerns TAB113. Described as above. The conditions noted are these: P. falciparum in erythrocytes, SYBR Green DNA, 72 h; series mostly up to 28.7 µM. The method, boiled down: as §1
Test [5] relates to TAB165. The test is described as above. The settings on record: P. falciparum in erythrocytes, SYBR Green DNA, 72 h; series mostly up to 28.7 µM. The method, boiled down: as §1
The test system of test [6] is W2. The description is as above. The conditions noted are these: P. falciparum in erythrocytes, SYBR Green DNA, 72 h; series mostly up to 28.7 µM. The method, boiled down:
as §1

The test system of test [7] is CRL-7250. Briefly: Cytotoxic Profiling of Annotated Libraries Using Quantitative High-Throughput Screening (AID 1296008). As to max response: % is scaled to controls: 0 for no effect and ±100 for the full control effect. The settings on record: Five cell lines viability, CellTiter-Glo ATP luminescence, 48-72 h; max response: hits give low values. The method, boiled down: (§2)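 Cytotoxicity was measured as CellTiter-Glo ATP luminescence, read after 10 min at room temperature. Compound treatment of the cells lasted 48 or 72 hr at 37 degrees Celsius in a qHTS format.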

Test [8] concerns HEK293. The test is described as above. The settings on record: Five cell lines viability, CellTiter-Glo ATP luminescence, 48-72 h; max response: hits give low values. In short, it runs like this:
as §2

Test [9] deals with HaCat. The description is as above. The conditions noted are these: Five cell lines viability, CellTiter-Glo ATP luminescence, 48-72 h; max response: hits give low values. In short, it runs like this:
as §2
On the technique in general: Cellular ATP, detected with luciferase, serves as a proxy for viable cell number.

Test [10] has as its system KB-3-1. The test is described as above. The settings on record: Five cell lines viability, CellTiter-Glo ATP luminescence, 48-72 h; max response: hits give low values. In short, it runs like this:
as §2

The subject of test [11] is NIH3T3. Described as above. The settings on record: Five cell lines viability, CellTiter-Glo ATP luminescence, 48-72 h; max response: hits give low values. In short, it runs like this:
as §2

For test [12], the system named is HACAT. Nature of the test: qHTS assay to identify novel small-molecules to repurpose for Merkel cell carcinoma treatment (AID 1296009). The conditions noted are these: MCC and control cell lines, CellTiter-Glo viability, 72 h; at 44.8 µM (top of the series) unless noted. The method, boiled down: (§3)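 Cell viability, measured as CellTiter-Glo luminescence, was normalized between DMSO and no-cell wells. The cells had been exposed to 8- or 11-point compound dilutions for 72 hr at 37 degree celsius.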

In test [13] the test system is HEK293T. The test is described as above. The conditions noted are these: MCC and control cell lines, CellTiter-Glo viability, 72 h; at 44.8 µM (top of the series) unless noted. The method, boiled down: as §3
The test system of test [14] is MCC-13. Described as above. The settings on record: MCC and control cell lines, CellTiter-Glo viability, 72 h; series mostly up to 46 µM. The method, boiled down: as §3
Test [15] concerns MCC-26. Described as above. The settings on record: MCC and control cell lines, CellTiter-Glo viability, 72 h; series mostly up to 46 µM. The method, boiled down: as §3
Test [16] deals with MKL-1. The test is described as above. The settings on record: MCC and control cell lines, CellTiter-Glo viability, 72 h; series mostly up to 46 µM. In short, it runs like this:
as §3

In test [17] the test system is MKL-2. The test is described as above. The conditions noted are these: MCC and control cell lines, CellTiter-Glo viability, 72 h; series mostly up to 46 µM. In short, it runs like this:
as §3

The test system of test [18] is UISO. Described as above. The conditions noted are these: MCC and control cell lines, CellTiter-Glo viability, 72 h; series mostly up to 46 µM. In short, it runs like this:
as §3

The test system of test [19] is WaGa. The description is as above. The settings on record: MCC and control cell lines, CellTiter-Glo viability, 72 h; series mostly up to 46 µM. In short, it runs like this:
as §3

Test [20] relates to NIH3T3. The description is as above. The settings on record: MCC and control cell lines, CellTiter-Glo viability, 72 h; at 44.8 µM (top of the series) unless noted. The method, boiled down:
as §3

Where “and” joins values, the source holds several entries; their conditions need not be identical. Identical values can stand only once. Results filed as inconclusive are left out. Some compounds were tested as several samples or in several runs, with calls that do not always agree. A number with no mark means an inactive call. Calls of active or inactive are those of the source. Calls follow the shape of the dose curve; as a rule, active = well fitted inhibition curve with a large enough effect; inconclusive = small, poorly fitted or top-dose-only effect; inactive = flat fitted curve, though single readings scatter.
Also: nearly all actives have a fitted effect of over 60% in size.
Potency is read from the fitted curve at half-maximal effect.

Consider `O=S(=O)(O)CCS`, for which the Potency entry in test [1], in test [2], in test [3], in test [4], in test [5] and in [6] was “inactive” in each case. In addition, the Potency entry in [14], in test [15], in test [16], in test [17], in test [18] and in [19] was “inactive” in each case. For the same molecule, the max response was 3.2% in [7]; -11.9% in test [8]; -12.1% in test [9]; 0.578% in [10]; 1.04% and -6.12% in test [11]. The molecule was called inactive in test [7], in test [8], in test [9], in test [12] and in test [13].

For `CC(=O)[C@H]1CC[C@H]2[C@@H]3CC=C4C[C@@H](O)CC[C@]4(C)[C@H]3CC[C@]12C`, the max response in test [7] is 3.91%; in [8], -4.16% and 0.472%; in test [9], 2.2%; in [10], -0.265% and 8.01%; in test [11], 0.775%. In addition, the call in [7], in test [9], in [11], in test [12] and in [20] was inactive. Also, the Potency result in test [14], in [15], in test [16], in test [17], in test [18] and in [19] was “inactive” each time.

`CC(C(=O)O)c1ccc2c(c1)CC(=O)c1ccccc1S2` (stereo not drawn): the max response in test [7] was -3.49% and 3.11%; in test [9] it was -2.2% and 1.58%; in [10], -3.77%; in test [11] it was 4.16% and -0.0725%. The call in test [7], in [9], in test [10], in test [11], in [12] and in [20] was inactive. The Potency result in test [14], in test [15], in test [16], in test [17], in test [18] and in test [19] was “inactive” each time.

`COC(=O)Nc1nc2ccc(S(=O)c3ccccc3)cc2[nH]1` (stereo not drawn): the Potency in test [7] is 7.5 µM (active); in test [8], 841 nM (active) and 16.6 µM (active); in [11] it was 1.06 µM (active). Moreover, the max response in test [7] was -3.6%. The call in [9] and in test [12] was inactive. In [15], the Potency entry was “inactive”.

As for `C[C@]12C=CC(=O)C=C1CC[C@@H]1[C@@H]2C(=O)C[C@@]2(C)[C@H]1CC[C@]2(O)C(=O)CO`, the Potency entry in test [1], in [2], in test [3], in [5], in [6] and in test [14] was “inactive” throughout. For the same molecule, the Potency entry in [16], in test [17], in [18] and in test [19] was “inactive” each time. For the same molecule, the max response in test [7] was 2.58%; in test [8], -4.32% and 0.184%; in [9], -8.77% and -10.7%; in test [10], 9.07% and 4.76%; in [11], -5.75%. For the same molecule, the molecule was classed as inactive in test [7], in test [11] and in [20].

`Nc1nc(F)nc2c1ncn2[C@@H]1O[C@H](CO)[C@@H](O)[C@@H]1O`: the Potency was 0.332 µM (active) in test [7]; 0.662 µM (active) in test [8]; 820 nM (active) and 1.3 µM (active) and 1.18 µM (active) in test [10]; 2.35 µM (active) in test [14]; 16.8 µM (active) in test [16]; 13.3 µM (active) and 935 nM (active) in [18]. The Potency in [19] was 10.6 µM (active) and 935 nM (active). Moreover, the figures for the max response in [7], in [8] and in test [9] were -19.1%, -7.93% and -5.85%, respectively. In test [10], the call was inactive.

For `O=C(N[C@H](CO)[C@H](O)c1ccc([N+](=O)[O-])cc1)C(Cl)Cl`, the max response was 2.58% in [7]; -14.6% and -20.9% in [9]; -16.7% in [10]; 4.84% and -8.61% in test [11]. The call in [7], in test [8], in test [10] and in test [13] was inactive. The Potency in [8] was 15.4 µM (active). The Potency entry in test [14], in test [16], in [17], in test [18] and in test [19] was “inactive” throughout.

`CNS(=O)(=O)CCc1ccc2[nH]cc(C3CCN(C)CC3)c2c1`: the max response was -7.4% and 0.211% in test [7]; 0.93% in [9]; -19.4% and 0.237% in test [10]; 0.12% in [11]. Also, the molecule was classed as inactive in test [7], in [9], in test [10], in test [11], in test [12] and in [13]. Moreover, the outcome in test [20] was inactive. The Potency result in [14], in [15], in test [16], in test [17], in test [18] and in test [19] was “inactive” each time.

Regarding `CNCC[C@H](Oc1cccc2ccccc12)c1cccs1`, the Potency was 4.47 µM (active) in [1]; 7.08 µM (active) in test [3]; 8.91 µM (active) in [4]; 12.6 µM (active) in [5]; 1.9 µM (active) in [6]; 21.1 µM (active) in test [8]. Further, the Potency in test [17] was 16.8 µM (active) and 18.7 µM (active); in [18], 16.6 µM (active). Further, the max response in [7] is -21.6%; in [10] it was -19.6% and -13.2%. Besides, the result in [7], in [9] and in [12] was inactive. Further, the Potency entry in [14], in [15] and in test [19] was “inactive” throughout.

Take `CN(Cc1cc(Br)cc(Br)c1N)C1CCCCC1`: the Potency result in test [1], in test [2], in test [3], in [4], in test [14] and in test [15] was “inactive” each time. For the same molecule, the Potency entry in test [16], in [17], in test [18] and in test [19] was “inactive” in each case. Further, in test [6], the Potency was 4.26 µM (active). The max response in [7] is 1.14%; in [9] it was 3.33%; in test [10], 2.85% and 5.96%; in test [11], 1.21%. Also, the outcome in test [7], in [8], in [9], in test [11], in test [12] and in [13] was inactive. Further, in test [20], the molecule was classed as inactive.

Consider `CN(C)CCc1c[nH]c2ccc(C[C@H]3COC(=O)N3)cc12`, for which the max response in [7] is -10.2%; in test [8] it was 4.33% and -3.7%; in test [9], 4.23%; in test [10], 7.3% and 1.82%; in test [11] it was -0.145%. Moreover, the molecule was called inactive in test [7], in test [9], in test [11], in test [12] and in [20]. The results for the Potency in test [8], in test [9] and in [11] were 4.18 µM (active), 14.8 µM (active) and 10.5 µM (active), respectively. Moreover, the Potency result in [14], in test [15], in test [16], in test [17], in test [18] and in [19] was “inactive” each time.
